Reference: ChEMBL document CHEMBL1961873, “Compounds: GSK PKIS; Assays: Nanosyn kinase panel” (2012)

Tests used:
[1] = biological target: Sphingosine kinase 1 (Homo sapiens) (UniProt Q9NYA1); conditions: at 1 µM;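 further: mean SPHK1 inhibition value reported from the GSK PKIS kinase panel screen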
[2] = biological target: T1, Sphingosine kinase 2 (Homo sapiens) (UniProt Q9NRA0); conditions: at 0.1 µM
T1 sequence (whole entry): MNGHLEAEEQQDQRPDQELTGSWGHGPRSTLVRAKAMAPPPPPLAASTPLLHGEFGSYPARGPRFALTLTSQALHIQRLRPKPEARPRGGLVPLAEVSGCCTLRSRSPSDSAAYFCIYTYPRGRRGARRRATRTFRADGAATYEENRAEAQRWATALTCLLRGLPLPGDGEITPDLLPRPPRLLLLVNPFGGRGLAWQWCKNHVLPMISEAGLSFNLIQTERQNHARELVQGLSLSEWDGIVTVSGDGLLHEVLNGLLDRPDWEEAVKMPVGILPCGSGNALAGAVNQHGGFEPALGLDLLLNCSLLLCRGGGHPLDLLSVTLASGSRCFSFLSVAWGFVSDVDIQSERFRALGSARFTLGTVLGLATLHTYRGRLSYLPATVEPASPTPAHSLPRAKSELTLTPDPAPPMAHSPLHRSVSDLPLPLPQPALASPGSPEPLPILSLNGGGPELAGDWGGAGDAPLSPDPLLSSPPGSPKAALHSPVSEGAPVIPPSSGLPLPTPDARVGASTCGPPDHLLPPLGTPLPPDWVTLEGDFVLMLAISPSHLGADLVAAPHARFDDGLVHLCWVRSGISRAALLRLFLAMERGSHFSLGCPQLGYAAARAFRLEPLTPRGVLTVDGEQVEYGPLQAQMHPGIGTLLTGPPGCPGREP

[3] = biological target: T1, Sphingosine kinase 2 (Homo sapiens); conditions: at 1 µM
[4] = biological target: Casein kinase II subunit alpha (Homo sapiens) (UniProt P68400); conditions: at 0.1 µM
Chain of Casein kinase II subunit alpha (Homo sapiens) (P68400 whole entry, looked up): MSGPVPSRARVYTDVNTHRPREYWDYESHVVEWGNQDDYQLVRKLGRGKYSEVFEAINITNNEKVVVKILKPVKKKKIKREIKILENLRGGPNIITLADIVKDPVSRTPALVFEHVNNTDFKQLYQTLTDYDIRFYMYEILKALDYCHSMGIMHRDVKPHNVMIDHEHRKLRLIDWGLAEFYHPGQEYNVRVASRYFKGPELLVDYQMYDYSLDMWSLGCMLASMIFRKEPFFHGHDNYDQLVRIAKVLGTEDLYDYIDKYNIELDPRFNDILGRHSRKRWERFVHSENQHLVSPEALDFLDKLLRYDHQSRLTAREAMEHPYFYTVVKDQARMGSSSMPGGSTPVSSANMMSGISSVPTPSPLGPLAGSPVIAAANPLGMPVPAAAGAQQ

[5] = biological target: Casein kinase II subunit alpha (Homo sapiens) (UniProt P68400); conditions: at 1 µM
[6] = biological target: T2, Inhibitor of nuclear factor kappa-B kinase subunit alpha (Homo sapiens) (UniProt O15111); conditions: at 0.1 µM
T2 sequence (whole entry): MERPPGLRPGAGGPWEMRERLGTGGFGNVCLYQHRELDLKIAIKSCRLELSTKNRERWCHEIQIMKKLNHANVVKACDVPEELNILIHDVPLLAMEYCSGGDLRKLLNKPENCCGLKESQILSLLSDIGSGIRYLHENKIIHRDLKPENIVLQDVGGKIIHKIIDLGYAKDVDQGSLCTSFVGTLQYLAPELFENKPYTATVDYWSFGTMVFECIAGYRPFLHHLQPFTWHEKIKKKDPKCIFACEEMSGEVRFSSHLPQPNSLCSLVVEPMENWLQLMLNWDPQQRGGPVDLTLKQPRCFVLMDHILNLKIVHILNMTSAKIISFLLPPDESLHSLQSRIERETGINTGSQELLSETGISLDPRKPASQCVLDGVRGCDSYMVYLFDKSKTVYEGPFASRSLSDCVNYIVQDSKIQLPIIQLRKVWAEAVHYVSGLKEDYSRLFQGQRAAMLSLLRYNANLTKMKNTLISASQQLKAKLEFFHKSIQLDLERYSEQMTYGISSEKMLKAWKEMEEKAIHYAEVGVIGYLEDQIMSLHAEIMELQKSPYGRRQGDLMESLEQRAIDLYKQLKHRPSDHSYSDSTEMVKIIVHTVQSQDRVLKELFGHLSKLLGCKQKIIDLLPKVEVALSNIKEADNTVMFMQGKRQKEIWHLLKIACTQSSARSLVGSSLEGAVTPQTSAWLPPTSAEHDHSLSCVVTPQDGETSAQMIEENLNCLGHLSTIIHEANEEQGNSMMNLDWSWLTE

[7] = biological target: T2, Inhibitor of nuclear factor kappa-B kinase subunit alpha (Homo sapiens); conditions: at 1 µM
[8] = biological target: T3, Inhibitor of nuclear factor kappa-B kinase subunit beta (Homo sapiens) (UniProt O14920); conditions: at 0.1 µM
T3 sequence (whole entry): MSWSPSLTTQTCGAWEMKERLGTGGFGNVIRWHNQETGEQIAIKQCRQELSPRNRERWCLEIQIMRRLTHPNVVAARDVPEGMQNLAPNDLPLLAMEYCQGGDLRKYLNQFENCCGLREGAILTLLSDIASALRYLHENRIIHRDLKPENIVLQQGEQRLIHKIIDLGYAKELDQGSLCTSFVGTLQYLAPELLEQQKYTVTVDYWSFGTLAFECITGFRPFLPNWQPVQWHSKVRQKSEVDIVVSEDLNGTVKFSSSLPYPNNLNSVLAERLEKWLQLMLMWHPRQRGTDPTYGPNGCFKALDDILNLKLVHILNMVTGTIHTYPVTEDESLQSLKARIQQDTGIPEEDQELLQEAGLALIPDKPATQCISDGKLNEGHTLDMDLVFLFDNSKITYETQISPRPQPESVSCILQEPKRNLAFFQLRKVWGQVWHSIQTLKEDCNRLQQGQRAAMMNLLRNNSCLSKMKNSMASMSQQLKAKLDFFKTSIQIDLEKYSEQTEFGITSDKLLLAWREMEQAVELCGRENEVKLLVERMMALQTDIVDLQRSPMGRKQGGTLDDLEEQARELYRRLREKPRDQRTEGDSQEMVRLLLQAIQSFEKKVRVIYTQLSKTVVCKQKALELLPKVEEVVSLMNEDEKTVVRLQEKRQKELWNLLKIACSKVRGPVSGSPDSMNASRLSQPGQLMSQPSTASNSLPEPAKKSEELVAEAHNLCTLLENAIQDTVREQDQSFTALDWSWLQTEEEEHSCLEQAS

[9] = biological target: T3, Inhibitor of nuclear factor kappa-B kinase subunit beta (Homo sapiens); conditions: at 1 µM
[10] = biological target: T4, Inhibitor of nuclear factor kappa-B kinase subunit epsilon (Homo sapiens) (UniProt Q14164); conditions: at 0.1 µM
T4 sequence (whole entry): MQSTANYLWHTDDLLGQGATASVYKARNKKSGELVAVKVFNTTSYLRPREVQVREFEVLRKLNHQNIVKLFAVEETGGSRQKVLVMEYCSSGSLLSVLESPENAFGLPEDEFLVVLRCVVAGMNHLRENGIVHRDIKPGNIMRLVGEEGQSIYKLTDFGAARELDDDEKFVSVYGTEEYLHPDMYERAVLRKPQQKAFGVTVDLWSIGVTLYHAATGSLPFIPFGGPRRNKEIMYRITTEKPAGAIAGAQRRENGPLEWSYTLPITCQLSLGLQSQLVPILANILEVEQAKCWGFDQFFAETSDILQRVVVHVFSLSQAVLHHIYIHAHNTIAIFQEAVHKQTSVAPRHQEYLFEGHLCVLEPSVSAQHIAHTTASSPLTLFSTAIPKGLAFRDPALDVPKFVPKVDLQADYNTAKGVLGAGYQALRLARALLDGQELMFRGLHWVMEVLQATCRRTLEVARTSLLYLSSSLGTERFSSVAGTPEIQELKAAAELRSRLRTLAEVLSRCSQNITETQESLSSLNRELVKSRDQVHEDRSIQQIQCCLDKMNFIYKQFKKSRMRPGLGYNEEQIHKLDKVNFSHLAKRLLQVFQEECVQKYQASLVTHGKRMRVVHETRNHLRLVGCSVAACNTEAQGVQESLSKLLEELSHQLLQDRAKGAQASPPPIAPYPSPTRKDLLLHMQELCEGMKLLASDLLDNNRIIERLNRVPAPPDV

[11] = biological target: T4, Inhibitor of nuclear factor kappa-B kinase subunit epsilon (Homo sapiens); conditions: at 1 µM
[12] = biological target: T5, Serine/threonine-protein kinase Nek1 (Homo sapiens) (UniProt Q96PY6); conditions: at 0.1 µM
T5 sequence (whole entry): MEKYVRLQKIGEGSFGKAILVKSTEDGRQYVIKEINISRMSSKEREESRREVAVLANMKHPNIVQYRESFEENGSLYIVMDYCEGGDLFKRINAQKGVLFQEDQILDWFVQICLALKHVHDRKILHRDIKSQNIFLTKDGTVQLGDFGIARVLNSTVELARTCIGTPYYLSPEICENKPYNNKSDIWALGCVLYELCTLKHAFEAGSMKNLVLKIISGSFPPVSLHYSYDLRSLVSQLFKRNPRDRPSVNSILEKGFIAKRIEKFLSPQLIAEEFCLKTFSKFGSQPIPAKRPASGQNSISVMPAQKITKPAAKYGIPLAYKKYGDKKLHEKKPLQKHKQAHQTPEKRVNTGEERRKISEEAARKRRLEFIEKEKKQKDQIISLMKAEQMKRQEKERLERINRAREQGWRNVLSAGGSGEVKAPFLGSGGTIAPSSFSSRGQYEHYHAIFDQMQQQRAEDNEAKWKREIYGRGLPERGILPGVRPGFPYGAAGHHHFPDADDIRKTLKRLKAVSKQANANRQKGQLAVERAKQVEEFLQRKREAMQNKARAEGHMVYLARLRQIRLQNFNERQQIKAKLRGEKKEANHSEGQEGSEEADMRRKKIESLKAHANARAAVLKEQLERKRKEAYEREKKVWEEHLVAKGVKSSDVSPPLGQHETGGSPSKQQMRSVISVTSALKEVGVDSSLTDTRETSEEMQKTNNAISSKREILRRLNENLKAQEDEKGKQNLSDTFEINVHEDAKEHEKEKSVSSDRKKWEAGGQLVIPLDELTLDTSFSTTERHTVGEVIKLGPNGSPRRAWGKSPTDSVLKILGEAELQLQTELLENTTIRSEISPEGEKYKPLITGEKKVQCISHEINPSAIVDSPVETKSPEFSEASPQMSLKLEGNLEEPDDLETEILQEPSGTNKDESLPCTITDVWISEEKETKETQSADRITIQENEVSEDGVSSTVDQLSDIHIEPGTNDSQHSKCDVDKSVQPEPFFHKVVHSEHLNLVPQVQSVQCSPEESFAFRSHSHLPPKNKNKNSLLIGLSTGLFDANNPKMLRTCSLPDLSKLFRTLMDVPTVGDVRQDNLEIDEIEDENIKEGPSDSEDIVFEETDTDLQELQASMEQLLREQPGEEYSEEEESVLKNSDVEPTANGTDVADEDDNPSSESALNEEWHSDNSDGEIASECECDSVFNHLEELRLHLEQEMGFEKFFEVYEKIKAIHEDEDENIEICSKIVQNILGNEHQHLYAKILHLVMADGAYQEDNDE

[13] = biological target: T5, Serine/threonine-protein kinase Nek1 (Homo sapiens); conditions: at 1 µM
[14] = biological target: T6, Serine/threonine-protein kinase Nek2 (Homo sapiens) (UniProt P51955); conditions: at 0.1 µM
T6 sequence (whole entry): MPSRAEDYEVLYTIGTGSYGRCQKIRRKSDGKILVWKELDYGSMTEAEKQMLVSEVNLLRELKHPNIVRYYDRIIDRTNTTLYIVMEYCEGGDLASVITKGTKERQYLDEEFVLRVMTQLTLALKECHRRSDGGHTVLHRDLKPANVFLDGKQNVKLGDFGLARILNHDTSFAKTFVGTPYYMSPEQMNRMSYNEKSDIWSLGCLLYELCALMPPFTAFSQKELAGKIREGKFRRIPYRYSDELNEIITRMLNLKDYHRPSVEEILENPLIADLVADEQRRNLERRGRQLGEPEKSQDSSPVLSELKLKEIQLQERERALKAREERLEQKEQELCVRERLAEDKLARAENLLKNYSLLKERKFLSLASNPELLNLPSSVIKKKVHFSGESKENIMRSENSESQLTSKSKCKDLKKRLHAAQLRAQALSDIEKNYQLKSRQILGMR

[15] = biological target: T6, Serine/threonine-protein kinase Nek2 (Homo sapiens); conditions: at 1 µM
[16] = biological target: Serine/threonine-protein kinase Nek6 (Homo sapiens) (UniProt Q9HC98); conditions: at 0.1 µM
Chain of Serine/threonine-protein kinase Nek6 (Homo sapiens) (Q9HC98 whole entry): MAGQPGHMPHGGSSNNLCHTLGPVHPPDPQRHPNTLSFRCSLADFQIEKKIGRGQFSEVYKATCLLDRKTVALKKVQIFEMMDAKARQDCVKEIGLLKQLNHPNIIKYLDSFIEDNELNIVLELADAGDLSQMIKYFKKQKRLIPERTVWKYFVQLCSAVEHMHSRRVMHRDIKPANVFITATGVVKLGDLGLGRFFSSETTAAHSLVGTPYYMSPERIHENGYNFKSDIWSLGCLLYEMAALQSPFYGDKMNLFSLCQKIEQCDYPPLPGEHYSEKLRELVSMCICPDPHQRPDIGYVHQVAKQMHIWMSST

[17] = biological target: Serine/threonine-protein kinase Nek6 (Homo sapiens) (UniProt Q9HC98); conditions: at 1 µM
[18] = biological target: Serine/threonine-protein kinase Nek7 (Homo sapiens) (UniProt Q8TDX7); conditions: at 0.1 µM
Chain of Serine/threonine-protein kinase Nek7 (Homo sapiens) (Q8TDX7 whole entry, looked up): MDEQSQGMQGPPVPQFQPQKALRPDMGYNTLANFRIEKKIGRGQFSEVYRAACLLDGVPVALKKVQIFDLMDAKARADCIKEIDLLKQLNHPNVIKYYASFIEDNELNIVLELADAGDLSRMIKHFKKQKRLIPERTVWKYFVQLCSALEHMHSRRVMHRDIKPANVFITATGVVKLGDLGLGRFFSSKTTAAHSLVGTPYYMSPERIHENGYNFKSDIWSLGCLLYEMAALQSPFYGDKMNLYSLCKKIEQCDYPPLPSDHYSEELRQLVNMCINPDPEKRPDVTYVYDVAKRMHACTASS

[19] = biological target: Serine/threonine-protein kinase Nek7 (Homo sapiens) (UniProt Q8TDX7); conditions: at 1 µM
[20] = biological target: T7, Serine/threonine-protein kinase Nek9 (Homo sapiens) (UniProt Q8TD19); conditions: at 0.1 µM;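 further: reported value is the mean percent inhibition of NEK9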
T7 sequence (whole entry): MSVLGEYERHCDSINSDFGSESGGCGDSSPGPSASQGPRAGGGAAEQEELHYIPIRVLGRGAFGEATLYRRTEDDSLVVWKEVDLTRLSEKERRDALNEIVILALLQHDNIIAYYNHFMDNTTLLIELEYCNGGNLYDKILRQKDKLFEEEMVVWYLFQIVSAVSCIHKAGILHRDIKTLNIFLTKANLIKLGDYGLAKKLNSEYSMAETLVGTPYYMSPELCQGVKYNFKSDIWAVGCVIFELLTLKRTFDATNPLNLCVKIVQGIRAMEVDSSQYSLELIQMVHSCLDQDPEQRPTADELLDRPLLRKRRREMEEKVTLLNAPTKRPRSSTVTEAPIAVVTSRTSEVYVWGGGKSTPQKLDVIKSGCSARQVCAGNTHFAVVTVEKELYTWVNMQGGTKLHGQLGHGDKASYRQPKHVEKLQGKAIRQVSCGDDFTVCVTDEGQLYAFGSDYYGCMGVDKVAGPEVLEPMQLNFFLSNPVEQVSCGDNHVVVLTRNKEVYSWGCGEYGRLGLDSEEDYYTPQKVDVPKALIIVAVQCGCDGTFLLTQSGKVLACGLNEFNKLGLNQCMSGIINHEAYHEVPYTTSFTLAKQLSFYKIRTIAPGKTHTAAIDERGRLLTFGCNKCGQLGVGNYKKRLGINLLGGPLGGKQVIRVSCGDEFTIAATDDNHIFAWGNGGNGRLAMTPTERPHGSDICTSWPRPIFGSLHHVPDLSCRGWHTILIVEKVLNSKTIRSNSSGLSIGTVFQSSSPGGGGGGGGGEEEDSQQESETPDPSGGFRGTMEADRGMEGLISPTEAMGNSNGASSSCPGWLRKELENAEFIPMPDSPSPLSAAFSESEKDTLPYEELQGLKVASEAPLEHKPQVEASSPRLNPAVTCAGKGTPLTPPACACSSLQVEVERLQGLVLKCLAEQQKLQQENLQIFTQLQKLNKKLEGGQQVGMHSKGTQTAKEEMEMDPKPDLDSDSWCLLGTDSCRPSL

Chain of Sphingosine kinase 1 (Homo sapiens) (Q9NYA1 whole entry): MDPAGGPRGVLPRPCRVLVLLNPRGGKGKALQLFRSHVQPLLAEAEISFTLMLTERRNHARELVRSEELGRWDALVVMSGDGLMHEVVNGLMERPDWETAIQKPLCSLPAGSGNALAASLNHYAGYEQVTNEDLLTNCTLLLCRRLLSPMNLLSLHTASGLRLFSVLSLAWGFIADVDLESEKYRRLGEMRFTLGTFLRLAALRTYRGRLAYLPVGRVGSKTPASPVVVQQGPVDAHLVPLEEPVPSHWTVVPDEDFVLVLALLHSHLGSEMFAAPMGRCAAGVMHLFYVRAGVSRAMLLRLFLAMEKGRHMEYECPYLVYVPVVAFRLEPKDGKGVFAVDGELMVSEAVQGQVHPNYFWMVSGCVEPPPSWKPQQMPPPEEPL

Structure (SMILES)	inhibition [1]	inhibition [2]	inhibition [3]	inhibition [4]	inhibition [5]	inhibition [6]	inhibition [7]	inhibition [8]	inhibition [9]	inhibition [10]	inhibition [11]	inhibition [12]	inhibition [13]	inhibition [14]	inhibition [15]	inhibition [16]	inhibition [17]	inhibition [18]	inhibition [19]	inhibition [20]
CCN1CCC(CC(=O)Nc2n[nH]c3nc(-c4cccs4)c(Br)cc23)CC1	1.53%	-0.06%	-0.11%	1.1%	4.38%	4.35%	5.49%	-1.36%	-2.71%	-5.79%	-3.61%	-1.51%	0.77%	-1.87%	-2.3%	-1.1%	-2.19%	0.31%	-4.11%	0.24%
O=C1NC(=O)C(c2ccc(Cl)cc2)=C1Nc1ccc(Cl)c(C(=O)O)c1	-0.08%	2.29%	0.32%	-0.4%	-2.48%	11.5%	4.5%	0.8%	-1.44%	-4.08%	-2.57%	-0.84%	-2.3%	-1.89%	-2.45%	0.26%	2.37%	-1.15%	-3.67%	-5.68%
